Test systems include NCI-H23 lung; NCI-H226 lung; NCI-H322M lung; HOP-62 NSCLC; NCI-H460 lung; HOP-92 NSCLC; NCI-H522 lung; A549/ATCC NSCLC; 786-0 renal; DU-145 prostate; K-562 leukemia; MALME-3M melanoma; MDA-MB-231 breast; RXF 393 renal; SF-268 CNS; SF-295 CNS; SF-539 CNS; UACC-257 melanoma; M14 melanoma; COLO 205 colon.
Assay in all cases: NCI-60 one-dose screen, 48 h (100 = growth as untreated, 0 = no growth, -100 = all killed)
Common to all, as to conditions: 10 µM unless noted

The panel holds about 83,000 compounds, 20% with a hit somewhere; the sample as a whole holds those more often.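 Activity criterion: percent growth below 10, measured after cells in 96-well plates were exposed to a single compound concentration for 48 hours.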 A number with no mark means an inactive call. The source made the active and inactive calls.

Regarding `Clc1ccc(Nc2ncc(Cc3cccc(Cl)c3Cl)s2)cc1`, the growth is 88.7% with NCI-H23 lung; 102% with NCI-H226 lung; 110% with NCI-H322M lung; 108% in the assay on HOP-62 NSCLC; 97.6% in the assay on NCI-H460 lung; 89% with HOP-92 NSCLC. Also, the growth was 80.2% in the assay with NCI-H522 lung; 86.7% with A549/ATCC NSCLC; 95.2% with 786-0 renal; 102% in the assay with DU-145 prostate; 86.8% with K-562 leukemia; 96.7% with MALME-3M melanoma. For the same compound, the growth in the assay with MDA-MB-231 breast is 99.6%; in the assay on RXF 393 renal, 93.3%; with SF-268 CNS, 98.3%; in the assay on SF-295 CNS, 100%; with SF-539 CNS, 94.7%; in the assay on UACC-257 melanoma it was 96.6%. Besides, the growth with M14 melanoma was 103%.

With `Clc1ccc(Nc2nnc(CNc3ccccc3)c3ccccc23)cc1`, the growth in the assay on NCI-H23 lung was 9.95% (active); in the assay on NCI-H226 lung, 25%; with NCI-H322M lung, 30.4%; with HOP-62 NSCLC, 27.4%; with NCI-H460 lung, 17.7%; with HOP-92 NSCLC, -19.3% (active). Also, the growth was -5.92% (active) in the assay on NCI-H522 lung; 20.3% in the assay with A549/ATCC NSCLC; 21.4% in the assay with 786-0 renal; 19% in the assay on DU-145 prostate; 5.39% (active) with K-562 leukemia; -13.8% (active) in the assay with MALME-3M melanoma. For the same compound, the growth in the assay on MDA-MB-231 breast was 19.9%; with RXF 393 renal, 25.7%; with SF-268 CNS it was 20.9%; in the assay on SF-295 CNS, 14.3%; in the assay on SF-539 CNS, 34%; with UACC-257 melanoma, -6.49% (active). For the same compound, the growth with M14 melanoma was 5.8% (active).

Regarding `COc1cc2ncnc(Nc3ccc(S(=O)(=O)Nc4nccs4)cc3)c2cc1OCCCN1CCCC1`, the growth in the assay with NCI-H23 lung was 99.8%; with NCI-H226 lung it was 105%; with NCI-H322M lung, 103%; in the assay with HOP-62 NSCLC it was 103%; in the assay on NCI-H460 lung, 107%; in the assay on HOP-92 NSCLC, 119%. Further, the growth is 94.1% with NCI-H522 lung; 102% in the assay with A549/ATCC NSCLC; 105% with 786-0 renal; 105% with DU-145 prostate; 84.2% in the assay with K-562 leukemia; 101% in the assay on MALME-3M melanoma. Also, the growth in the assay with MDA-MB-231 breast was 104%; in the assay with RXF 393 renal it was 99%; in the assay with SF-268 CNS, 99.2%; with SF-295 CNS, 106%; in the assay with SF-539 CNS it was 101%; in the assay with UACC-257 melanoma it was 99.6%. In addition, the growth in the assay on M14 melanoma is 109%.

`O=[N+]([O-])c1c(O)c(Cl)cc(Cl)c1Cl`: the growth with NCI-H23 lung was 98.7%; in the assay with NCI-H226 lung it was 94.4%; with NCI-H322M lung it was 101%; in the assay on HOP-62 NSCLC, 97.9%; with NCI-H460 lung, 107%; with HOP-92 NSCLC it was 83.3%. Also, the growth was 94.7% in the assay on NCI-H522 lung; 93.1% in the assay on A549/ATCC NSCLC; 99.6% in the assay with 786-0 renal; 113% with DU-145 prostate; 103% in the assay with K-562 leukemia; 96.5% with MALME-3M melanoma. Also, the growth with MDA-MB-231 breast is 103%; with RXF 393 renal, 104%; with SF-268 CNS, 102%; in the assay on SF-295 CNS, 97.9%; in the assay on SF-539 CNS, 109%; in the assay with UACC-257 melanoma, 108%. The growth in the assay with M14 melanoma is 98.1%.

Take `Cc1ccc(O)c(NC(=O)c2cccc(Nc3ccnc(C(F)(F)F)c3)c2)c1`: the growth with NCI-H23 lung is 44.1%; in the assay on NCI-H226 lung it was 44.8%; with NCI-H322M lung, 86.5%; in the assay with HOP-62 NSCLC it was 85.6%; with NCI-H460 lung it was 55.4%; with HOP-92 NSCLC, 77.6%. Also, the growth in the assay on NCI-H522 lung is 43.1%; in the assay on A549/ATCC NSCLC it was 60.3%; in the assay on 786-0 renal, 50%; in the assay on DU-145 prostate it was 80.9%; with K-562 leukemia, 40.9%; with MALME-3M melanoma, 70.1%. Besides, the growth in the assay on MDA-MB-231 breast is 58.9%; in the assay on RXF 393 renal, 91.2%; in the assay with SF-268 CNS, 76.6%; in the assay on SF-295 CNS, 40.3%; with SF-539 CNS it was 72.6%; in the assay with UACC-257 melanoma, 58.7%. Also, in the assay on M14 melanoma, the growth is 68.4%.

Consider `COc1ccc(C(=O)Nc2ncc(Cc3ccc(Cl)cc3)s2)cc1`, for which the growth was 30.5% in the assay on NCI-H23 lung; 41.7% in the assay on NCI-H226 lung; 35.7% in the assay on NCI-H322M lung; 21.2% in the assay with HOP-62 NSCLC; 5.09% (active) with NCI-H460 lung; 41.4% with HOP-92 NSCLC. For the same compound, the growth was -16.3% (active) in the assay on NCI-H522 lung; 17.7% in the assay with A549/ATCC NSCLC; 17.6% with 786-0 renal; 12.6% with DU-145 prostate; 7.71% (active) with K-562 leukemia; 57.2% in the assay on MALME-3M melanoma. The growth in the assay with MDA-MB-231 breast was 31.3%; in the assay on RXF 393 renal it was 3.43% (active); with SF-268 CNS, 44.8%; in the assay with SF-295 CNS, 1.3% (active); with SF-539 CNS it was -22.9% (active); in the assay on UACC-257 melanoma, 46.8%. The growth in the assay on M14 melanoma is -29.4% (active).

On to `CCN(CC)CCOc1ccc(Nc2ncc3cc(-c4c(Cl)cccc4Cl)c(=O)n(CCOC)c3n2)cc1`, for which the growth was -9.78% (active) in the assay with NCI-H23 lung; 28% in the assay with NCI-H226 lung; 17.5% in the assay with NCI-H322M lung; 6.51% (active) in the assay on HOP-62 NSCLC; 3.65% (active) in the assay with NCI-H460 lung; -18.7% (active) with HOP-92 NSCLC. Further, the growth in the assay on NCI-H522 lung was -28.5% (active); in the assay with A549/ATCC NSCLC, 0.456% (active); with 786-0 renal, 5.35% (active); with DU-145 prostate, -13.8% (active); with K-562 leukemia it was 5.78% (active); in the assay on MALME-3M melanoma it was 10.6%. In addition, the growth was -73.2% (active) in the assay on MDA-MB-231 breast; -64.4% (active) in the assay with RXF 393 renal; -9.68% (active) with SF-268 CNS; 25.7% with SF-295 CNS; -75.7% (active) with SF-539 CNS; 12.9% in the assay on UACC-257 melanoma. Further, the growth in the assay on M14 melanoma was -6.68% (active).

As to `Cc1ccccc1N1CCN(C(=S)c2ccccc2)CC1`, the growth in the assay on NCI-H23 lung is 81.3%; in the assay with NCI-H226 lung it was 92.1%; in the assay with NCI-H322M lung, 102%; in the assay on HOP-62 NSCLC it was 95.2%; with NCI-H460 lung it was 92.4%; in the assay on HOP-92 NSCLC it was 97.9%. Besides, the growth with NCI-H522 lung was 47.8%; in the assay on A549/ATCC NSCLC, 87.4%; in the assay with 786-0 renal, 103%; in the assay with DU-145 prostate it was 114%; in the assay with K-562 leukemia, 107%; in the assay on MALME-3M melanoma, 103%. Further, the growth in the assay with MDA-MB-231 breast was 93.9%; in the assay with RXF 393 renal it was 96.6%; in the assay with SF-268 CNS, 105%; in the assay with SF-295 CNS, 69.5%; with SF-539 CNS, 94.7%; in the assay with UACC-257 melanoma it was -18% (active). In addition, the growth in the assay on M14 melanoma was 101%.

For the compound `COC(=O)c1sccc1-c1cc(O)c(C(=O)Nc2ccccc2)s1`, the growth with NCI-H23 lung is 83%; with NCI-H226 lung it was 90.9%; with NCI-H322M lung, 93.3%; in the assay on HOP-62 NSCLC, 92.2%; in the assay with NCI-H460 lung, 104%; in the assay with HOP-92 NSCLC it was 97.9%. Besides, the growth in the assay with NCI-H522 lung is 90.9%; in the assay on A549/ATCC NSCLC, 91.5%; in the assay on 786-0 renal, 106%; in the assay with DU-145 prostate it was 99.1%; with K-562 leukemia, 91.6%; in the assay with MALME-3M melanoma, 84.5%. Besides, the growth in the assay with MDA-MB-231 breast was 91.5%; with RXF 393 renal, 115%; in the assay on SF-268 CNS, 91.7%; in the assay on SF-295 CNS, 99.4%; with SF-539 CNS, 98.8%; with UACC-257 melanoma, 91.6%. In addition, the growth in the assay on M14 melanoma is 93.3%.

As to `CCN(CC)CCN1C(=O)c2c(c3c4ccccc4[nH]c3c3ccc4ccccc4c23)C1=O`, the growth was -67.8% (active) in the assay on NCI-H23 lung; 87.5% with NCI-H226 lung; 87% with NCI-H322M lung; 55.3% with HOP-62 NSCLC; 16.3% in the assay on NCI-H460 lung; 66.2% with HOP-92 NSCLC. For the same compound, the growth in the assay on NCI-H522 lung was 67.8%; in the assay on 786-0 renal it was -96.7% (active); in the assay on COLO 205 colon, 78.7%; in the assay with DU-145 prostate, -92.3% (active); with K-562 leukemia it was -33% (active); in the assay on MALME-3M melanoma it was -85.7% (active). The growth in the assay with MDA-MB-231 breast was -78.9% (active); with RXF 393 renal, 47.1%; in the assay with SF-268 CNS, -45% (active); with SF-295 CNS, 48.3%; with SF-539 CNS, -85.7% (active); in the assay on UACC-257 melanoma, 105%. In the assay on M14 melanoma, the growth is -85% (active).

On to `Nc1ncccc1O`, for which the growth with NCI-H23 lung is 78%; with NCI-H226 lung, 94.1%; with NCI-H322M lung, 98.8%; in the assay with HOP-62 NSCLC, 99.5%; in the assay with NCI-H460 lung, 49.3%; in the assay with HOP-92 NSCLC, 105%. Also, the growth in the assay with NCI-H522 lung was 61.4%; with 786-0 renal it was 111%; in the assay with COLO 205 colon it was 92.6%; with DU-145 prostate, 22.8%; in the assay with K-562 leukemia it was 67.6%; in the assay with MALME-3M melanoma it was 131%. Further, the growth in the assay with MDA-MB-231 breast is 117%; with RXF 393 renal, 76.1%; with SF-268 CNS, 96%; in the assay with SF-295 CNS, 82.4%; in the assay with SF-539 CNS it was 106%; with UACC-257 melanoma, 91.3%. Further, the growth in the assay on M14 melanoma is 102%.

Turning to `CCOC(=O)c1cn2ncnc(Oc3ccc(NC(=O)NC4CC4)c(Cl)c3)c2c1C`, the growth with NCI-H23 lung was 84.6%; in the assay with NCI-H226 lung, 71.4%; in the assay on NCI-H322M lung, 101%; in the assay with HOP-62 NSCLC, 90.9%; in the assay with NCI-H460 lung it was 102%; with HOP-92 NSCLC, 109%. The growth in the assay with NCI-H522 lung was 75.9%; in the assay with 786-0 renal it was 93.5%; in the assay with COLO 205 colon, 108%; in the assay on DU-145 prostate, 97%; in the assay with K-562 leukemia, 73.6%; in the assay on MALME-3M melanoma, 95.3%. For the same compound, the growth is 89.3% in the assay on MDA-MB-231 breast; 92.3% in the assay on RXF 393 renal; 88.9% with SF-268 CNS; 84.8% with SF-295 CNS; 79.5% with SF-539 CNS; 100% in the assay on UACC-257 melanoma. In addition, in the assay on M14 melanoma, the growth is 98.9%.

For the origin of these results see PubChem BioAssay (NCI).
